32 sequences from the supplement of paper PMC3545927 can be followed below.

This assay addresses furin, P09958. Kind of assay: furin cleavage Z-score vs untreated control; higher = more cleavage, active = 3.5 or more, inactive = 1 or less, 8 variable residues between constant flanks. In outline: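 Peptides 8 residues long, fused to a cDNA oligonucleotide, were fixed to magnetic beads by the N-terminus and exposed to purified furin. The 0.01 ml reactions contained 50 mM HEPES pH 7.5 with CaCl2 and NaCl at 1:10 enzyme:substrate and ran 7.5, 15 or 30 min. For the cleavage Z-score, log counts of sequenced released DNA were compared with furin-free reactions, lowess-adjusted and scaled by median absolute deviation.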

This is one part of the list. The hit rate among all sequences tested is not known here.

Sequence of furin, P09958 (P09958 whole entry, the tested form may be a part): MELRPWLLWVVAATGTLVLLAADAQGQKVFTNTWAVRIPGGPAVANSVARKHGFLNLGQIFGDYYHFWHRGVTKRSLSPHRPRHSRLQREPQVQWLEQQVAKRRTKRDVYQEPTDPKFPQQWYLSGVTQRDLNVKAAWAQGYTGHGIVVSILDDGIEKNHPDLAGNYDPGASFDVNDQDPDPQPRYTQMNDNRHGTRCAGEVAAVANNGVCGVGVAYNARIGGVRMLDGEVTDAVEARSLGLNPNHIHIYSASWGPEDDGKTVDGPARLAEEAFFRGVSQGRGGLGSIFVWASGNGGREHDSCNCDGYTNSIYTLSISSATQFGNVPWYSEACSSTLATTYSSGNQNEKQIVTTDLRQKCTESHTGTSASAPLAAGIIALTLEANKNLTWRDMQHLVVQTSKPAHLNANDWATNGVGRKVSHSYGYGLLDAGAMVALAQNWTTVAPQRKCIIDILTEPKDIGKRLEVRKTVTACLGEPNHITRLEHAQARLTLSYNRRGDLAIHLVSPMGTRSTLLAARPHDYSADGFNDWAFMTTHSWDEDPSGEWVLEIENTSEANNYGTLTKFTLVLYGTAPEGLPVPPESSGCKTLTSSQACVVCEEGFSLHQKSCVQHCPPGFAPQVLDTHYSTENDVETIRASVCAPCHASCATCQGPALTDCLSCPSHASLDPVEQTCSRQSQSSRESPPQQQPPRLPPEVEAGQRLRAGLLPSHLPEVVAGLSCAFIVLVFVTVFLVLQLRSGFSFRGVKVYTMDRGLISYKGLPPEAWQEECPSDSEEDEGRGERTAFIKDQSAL

On to CASTPCSQHLAGNASASA [HC2542], for which the “furin cleavage Z-score” value was -0.0132 (inactive) (7.5 min), 0.861 (inactive) (15 min) and 2.13 (30 min).

On to CAITLTHPVTAGNASASA [HC978], for which the “furin cleavage Z-score” value by setting is: (7.5 min) -0.565 (inactive); (15 min) -1.36 (inactive); (30 min) -0.511 (inactive).

Consider CACVVTSTWVAGNASASA [HC2160], for which the “furin cleavage Z-score” value is, setting by setting: (7.5 min) -0.122 (inactive); (15 min) 1.54; (30 min) -0.488 (inactive).

Regarding CARERKAGCKAGNASASA [DV2], the “furin cleavage Z-score” value was 0.35 (inactive) (7.5 min), 1.62 (15 min) and 2.14 (30 min).

For CAMEEYSQHLAGNASASA [HC17], the “furin cleavage Z-score” value runs as follows: (7.5 min) -0.583 (inactive); (15 min) 0.186 (inactive); (30 min) 0.59 (inactive).

CASVLCECYDAGNASASA [HC918]: the “furin cleavage Z-score” value reads like this: (7.5 min) -0.934 (inactive); (15 min) -1.47 (inactive); (30 min) -0.91 (inactive).

Take CARKARSYIKAGNASASA [FS-2340]: the “furin cleavage Z-score” value is, setting by setting: (7.5 min) -0.0545 (inactive); (15 min) 0.583 (inactive); (30 min) 3.72 (active).

CARKARMLYQAGNASASA [FS-2685]: the “furin cleavage Z-score” value is, setting by setting: (7.5 min) 1.39; (15 min) 5.49 (active); (30 min) 5 (active).

For the sequence CARKAVTHINAGNASASA [HC1427], the “furin cleavage Z-score” value was -0.202 (inactive) (7.5 min), -1.07 (inactive) (15 min) and 0.0109 (inactive) (30 min).

As for CARRKRYISQAGNASASA [FS-1780], the “furin cleavage Z-score” value is, setting by setting: (7.5 min) 6.79 (active); (15 min) 7.45 (active); (30 min) 9.13 (active).

As to CARRKRKKEVAGNASASA [FS-2296], the “furin cleavage Z-score” value (7.5 min) worked out at 1.16, the “furin cleavage Z-score” value (15 min) was -1.15 (inactive) and the “furin cleavage Z-score” value (30 min) is 1.21.

With CANTLTCYIKAGNASASA [HC1516], the “furin cleavage Z-score” value is, setting by setting: (7.5 min) -0.56 (inactive); (15 min) -0.15 (inactive); (30 min) -0.828 (inactive).

Take CARKARIISQAGNASASA [FS-3157]: the “furin cleavage Z-score” value by setting is: (7.5 min) 1.75; (15 min) -1.95 (inactive); (30 min) -0.675 (inactive).

Turning to CARRKRHSEHAGNASASA [FS-3166], the “furin cleavage Z-score” value reads like this: (7.5 min) 10.5 (active); (15 min) 10.9 (active); (30 min) 8.79 (active).

On to CAKKTPMGFSAGNASASA [HC1476], for which the “furin cleavage Z-score” value runs as follows: (7.5 min) -0.403 (inactive); (15 min) 1.01; (30 min) -1.33 (inactive).

For CAHEECSQHLAGNASASA [HC1675], the “furin cleavage Z-score” value reads like this: (7.5 min) -0.578 (inactive); (15 min) 0.64 (inactive); (30 min) 1.48.

As for CAVVCQSMSYAGNASASA [HC99], the “furin cleavage Z-score” value is, setting by setting: (7.5 min) 0.407 (inactive); (15 min) 0.993 (inactive); (30 min) 0.767 (inactive).

With CAHVQRQRREAGNASASA [FS-441], the “furin cleavage Z-score” value is 12.3 (active) (7.5 min), 12.8 (active) (15 min) and 9.16 (active) (30 min).

Consider CAPCCRQRREAGNASASA [FS-471], for which the “furin cleavage Z-score” value was 10.1 (active) (7.5 min), 8.7 (active) (15 min) and 8.83 (active) (30 min).

Turning to CAYSPGQRVEAGNASASA [HC1468], the “furin cleavage Z-score” value was -0.672 (inactive) (7.5 min), 1.68 (15 min) and -1.81 (inactive) (30 min).

CAPCQVPSPEAGNASASA [HC1217]: the “furin cleavage Z-score” value is 0.307 (inactive) (7.5 min), -0.147 (inactive) (15 min) and 0.789 (inactive) (30 min).

For the sequence CAGHYVQMVIAGNASASA [HC626], the “furin cleavage Z-score” value runs as follows: (7.5 min) -0.996 (inactive); (15 min) -0.792 (inactive); (30 min) 0.151 (inactive).

With CAEVDTSTWVAGNASASA [HC2191], the “furin cleavage Z-score” value (7.5 min) is -0.604 (inactive), the “furin cleavage Z-score” value (15 min) is -1.24 (inactive) and the “furin cleavage Z-score” value (30 min) is 0.933 (inactive).

As for CAVAHLHAPTAGNASASA [HC773], the “furin cleavage Z-score” value reads like this: (7.5 min) -0.671 (inactive); (15 min) -1.87 (inactive); (30 min) -0.0272 (inactive).

In the case of CARNKRKVFSAGNASASA [FS-2159], the “furin cleavage Z-score” value was 0.528 (inactive) (7.5 min), 1.39 (15 min) and 3.14 (30 min).

Consider CARHKRMCQGAGNASASA [FS-2335], for which the “furin cleavage Z-score” value is 1.23 (7.5 min), 0.787 (inactive) (15 min) and 3.08 (30 min).

As to CARHKRRSKFAGNASASA [FS-2938], the “furin cleavage Z-score” value reads like this: (7.5 min) 1.38; (15 min) 2.52; (30 min) 5.2 (active).

On to CARHKRSLLRAGNASASA [FS-2336], for which the “furin cleavage Z-score” value reads like this: (7.5 min) 3.75 (active); (15 min) 5.3 (active); (30 min) 6.44 (active).

Consider CARHKRETLKAGNASASA [FS-2678], for which the “furin cleavage Z-score” value is 8.31 (active) (7.5 min), 10.5 (active) (15 min) and 9.25 (active) (30 min).

In the case of CARHKRKQLPAGNASASA [FS-1823], the “furin cleavage Z-score” value is 1.11 (7.5 min), -0.015 (inactive) (15 min) and 2.17 (30 min).

Turning to CAALSNSLLRAGNASASA [HC1383], the “furin cleavage Z-score” value was -1.04 (inactive) (7.5 min), 0.165 (inactive) (15 min) and 0.485 (inactive) (30 min).

CARHKRKVFEAGNASASA [FS-1954]: the “furin cleavage Z-score” value by setting is: (7.5 min) 0.591 (inactive); (15 min) 1.75; (30 min) 4.34 (active).
